# Patent publication US20140271602, “NUCLEOTIDE-SPECIFIC RECOGNITION SEQUENCES FOR DESIGNER TAL EFFECTORS” (THE BROAD INSTITUTE INC., published 2014)
# Substitutions are numbered along the chain they refer to.
# Key:
# Test in all cases: cell_activity; luciferase reporter
# Conditions in all cases: tags: VP64, 2A-GFP; dsDNA, one strand shown
# [1] = target: T1, TALE2-HN (CACNA1C site 2 activator) (Xanthomonas (engineered), UniProt P14727 SEQ:1-983)
# T1 chain: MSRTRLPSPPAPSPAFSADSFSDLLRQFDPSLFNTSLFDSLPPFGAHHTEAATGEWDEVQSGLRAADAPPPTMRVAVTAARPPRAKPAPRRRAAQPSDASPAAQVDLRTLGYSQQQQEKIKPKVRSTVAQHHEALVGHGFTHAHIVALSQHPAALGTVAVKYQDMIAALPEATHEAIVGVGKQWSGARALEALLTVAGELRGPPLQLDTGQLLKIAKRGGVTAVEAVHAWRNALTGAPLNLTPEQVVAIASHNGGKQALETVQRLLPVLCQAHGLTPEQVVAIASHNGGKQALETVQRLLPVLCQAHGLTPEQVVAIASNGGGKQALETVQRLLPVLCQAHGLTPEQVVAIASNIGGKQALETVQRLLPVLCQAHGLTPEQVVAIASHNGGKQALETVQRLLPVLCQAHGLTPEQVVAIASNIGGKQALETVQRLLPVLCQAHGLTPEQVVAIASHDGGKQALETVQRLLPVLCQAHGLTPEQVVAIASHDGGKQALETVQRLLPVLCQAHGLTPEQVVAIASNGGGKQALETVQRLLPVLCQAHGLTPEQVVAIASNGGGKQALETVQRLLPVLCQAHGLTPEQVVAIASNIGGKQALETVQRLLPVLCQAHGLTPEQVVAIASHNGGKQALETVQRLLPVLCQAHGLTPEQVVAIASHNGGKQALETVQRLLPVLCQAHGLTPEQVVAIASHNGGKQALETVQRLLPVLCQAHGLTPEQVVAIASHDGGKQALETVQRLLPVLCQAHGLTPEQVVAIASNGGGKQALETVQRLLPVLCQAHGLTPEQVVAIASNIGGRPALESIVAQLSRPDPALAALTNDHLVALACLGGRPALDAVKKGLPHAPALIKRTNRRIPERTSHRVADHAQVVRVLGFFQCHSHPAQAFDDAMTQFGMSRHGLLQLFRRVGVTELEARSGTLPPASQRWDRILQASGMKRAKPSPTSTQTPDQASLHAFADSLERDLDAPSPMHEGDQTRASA
# [2] = target: T2, TALE2-NH (CACNA1C site 2 activator) (Xanthomonas (engineered), UniProt P14727 SEQ:1-983)
# T2 chain: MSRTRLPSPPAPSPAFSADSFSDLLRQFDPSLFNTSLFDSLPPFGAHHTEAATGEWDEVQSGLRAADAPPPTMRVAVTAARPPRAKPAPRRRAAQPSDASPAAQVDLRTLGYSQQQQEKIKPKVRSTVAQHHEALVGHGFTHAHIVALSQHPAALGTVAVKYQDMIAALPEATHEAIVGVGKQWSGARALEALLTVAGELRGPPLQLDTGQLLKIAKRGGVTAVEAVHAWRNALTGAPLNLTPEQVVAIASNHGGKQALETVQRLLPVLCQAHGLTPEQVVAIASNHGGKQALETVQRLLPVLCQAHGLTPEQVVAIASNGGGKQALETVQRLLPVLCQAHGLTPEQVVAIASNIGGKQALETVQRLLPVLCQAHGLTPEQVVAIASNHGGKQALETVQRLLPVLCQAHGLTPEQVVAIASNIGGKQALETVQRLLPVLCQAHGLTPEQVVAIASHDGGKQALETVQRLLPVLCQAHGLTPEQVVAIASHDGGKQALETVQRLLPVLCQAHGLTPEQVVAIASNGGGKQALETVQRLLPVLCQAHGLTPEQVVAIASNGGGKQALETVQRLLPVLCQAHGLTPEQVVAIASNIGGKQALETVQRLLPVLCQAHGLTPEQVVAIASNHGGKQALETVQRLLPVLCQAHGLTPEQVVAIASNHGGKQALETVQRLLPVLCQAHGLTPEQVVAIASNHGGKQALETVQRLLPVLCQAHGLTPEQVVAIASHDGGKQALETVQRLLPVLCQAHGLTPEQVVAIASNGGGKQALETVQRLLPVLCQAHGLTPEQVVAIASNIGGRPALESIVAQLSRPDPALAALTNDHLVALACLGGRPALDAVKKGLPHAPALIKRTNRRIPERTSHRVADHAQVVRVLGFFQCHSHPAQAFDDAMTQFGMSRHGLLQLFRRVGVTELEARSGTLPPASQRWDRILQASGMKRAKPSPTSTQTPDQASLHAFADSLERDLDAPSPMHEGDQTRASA
# [3] = target: T3, TALE2-NK (CACNA1C site 2 activator) (Xanthomonas (engineered), UniProt P14727 SEQ:1-983)
# T3 chain: T2 chain with H253K, H287K, H389K, H627K, H661K, H695K
# [4] = target: T4, TALE1-NN (CACNA1C site 1 activator) (Xanthomonas (engineered), UniProt P14727 SEQ:1-983)
# T4 chain: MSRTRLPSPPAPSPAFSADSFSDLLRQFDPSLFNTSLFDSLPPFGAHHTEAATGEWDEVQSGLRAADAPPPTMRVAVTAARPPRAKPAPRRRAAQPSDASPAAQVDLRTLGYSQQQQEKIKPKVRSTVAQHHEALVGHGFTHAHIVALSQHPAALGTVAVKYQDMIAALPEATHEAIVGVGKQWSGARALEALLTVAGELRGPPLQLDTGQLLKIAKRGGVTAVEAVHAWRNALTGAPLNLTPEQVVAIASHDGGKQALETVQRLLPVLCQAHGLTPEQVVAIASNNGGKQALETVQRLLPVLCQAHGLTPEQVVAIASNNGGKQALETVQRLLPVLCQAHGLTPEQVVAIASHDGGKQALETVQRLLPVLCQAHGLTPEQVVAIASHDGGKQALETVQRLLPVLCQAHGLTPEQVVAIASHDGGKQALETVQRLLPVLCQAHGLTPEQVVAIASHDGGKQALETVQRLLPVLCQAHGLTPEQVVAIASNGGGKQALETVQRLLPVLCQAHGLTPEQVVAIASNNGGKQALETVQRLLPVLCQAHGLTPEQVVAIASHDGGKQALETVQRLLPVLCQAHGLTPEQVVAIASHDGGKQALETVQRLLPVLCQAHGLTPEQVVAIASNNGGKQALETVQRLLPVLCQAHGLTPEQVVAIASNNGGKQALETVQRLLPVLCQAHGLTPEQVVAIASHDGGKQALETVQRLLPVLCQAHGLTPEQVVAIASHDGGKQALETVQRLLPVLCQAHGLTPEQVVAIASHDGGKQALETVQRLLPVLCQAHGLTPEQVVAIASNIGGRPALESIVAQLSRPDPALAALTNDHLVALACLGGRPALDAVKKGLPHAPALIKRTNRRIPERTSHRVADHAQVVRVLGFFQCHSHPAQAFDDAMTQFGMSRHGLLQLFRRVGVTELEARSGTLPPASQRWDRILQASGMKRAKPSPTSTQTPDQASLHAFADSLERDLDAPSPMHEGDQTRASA
# [5] = target: T5, TALE1-NK (CACNA1C site 1 activator) (Xanthomonas (engineered), UniProt P14727 SEQ:1-983)
# T5 chain: T4 chain with N287K, N321K, N525K, N627K, N661K
sequence,measurement,setting,value
TAATAGACCTTAGGGCTA,binding signal,[1],13.9 % reduction vs wild-type site
same,binding signal,[2],66.1 % reduction vs wild-type site
same,binding signal,[3],36.3 % reduction vs wild-type site
TAATAAACCTTAAAACTA,binding signal,[2],< 10 % of wild-type site activation
TCAACCCCTGCCGGCCCA,binding signal,[4],35.4 % reduction vs wild-type site
same,binding signal,[5],40.3 % reduction vs wild-type site
